Common to all, as to set-up: scale not given: direction of the effect not stated beside the values
For test [1], the target named is Protein translocase subunit SecA (Escherichia coli (strain K12)) (UniProt P10408). Briefly: Assay to Identify E. coli SecA ATPase Inhibitors. It counts as functional. To be noted: 30 µM.
Test [2] addresses T1, Ubiquitin-activating enzyme e1, putative (Leishmania donovani (strain BPK282A1)) (UniProt E9BSI1).
T1 sequence (whole entry): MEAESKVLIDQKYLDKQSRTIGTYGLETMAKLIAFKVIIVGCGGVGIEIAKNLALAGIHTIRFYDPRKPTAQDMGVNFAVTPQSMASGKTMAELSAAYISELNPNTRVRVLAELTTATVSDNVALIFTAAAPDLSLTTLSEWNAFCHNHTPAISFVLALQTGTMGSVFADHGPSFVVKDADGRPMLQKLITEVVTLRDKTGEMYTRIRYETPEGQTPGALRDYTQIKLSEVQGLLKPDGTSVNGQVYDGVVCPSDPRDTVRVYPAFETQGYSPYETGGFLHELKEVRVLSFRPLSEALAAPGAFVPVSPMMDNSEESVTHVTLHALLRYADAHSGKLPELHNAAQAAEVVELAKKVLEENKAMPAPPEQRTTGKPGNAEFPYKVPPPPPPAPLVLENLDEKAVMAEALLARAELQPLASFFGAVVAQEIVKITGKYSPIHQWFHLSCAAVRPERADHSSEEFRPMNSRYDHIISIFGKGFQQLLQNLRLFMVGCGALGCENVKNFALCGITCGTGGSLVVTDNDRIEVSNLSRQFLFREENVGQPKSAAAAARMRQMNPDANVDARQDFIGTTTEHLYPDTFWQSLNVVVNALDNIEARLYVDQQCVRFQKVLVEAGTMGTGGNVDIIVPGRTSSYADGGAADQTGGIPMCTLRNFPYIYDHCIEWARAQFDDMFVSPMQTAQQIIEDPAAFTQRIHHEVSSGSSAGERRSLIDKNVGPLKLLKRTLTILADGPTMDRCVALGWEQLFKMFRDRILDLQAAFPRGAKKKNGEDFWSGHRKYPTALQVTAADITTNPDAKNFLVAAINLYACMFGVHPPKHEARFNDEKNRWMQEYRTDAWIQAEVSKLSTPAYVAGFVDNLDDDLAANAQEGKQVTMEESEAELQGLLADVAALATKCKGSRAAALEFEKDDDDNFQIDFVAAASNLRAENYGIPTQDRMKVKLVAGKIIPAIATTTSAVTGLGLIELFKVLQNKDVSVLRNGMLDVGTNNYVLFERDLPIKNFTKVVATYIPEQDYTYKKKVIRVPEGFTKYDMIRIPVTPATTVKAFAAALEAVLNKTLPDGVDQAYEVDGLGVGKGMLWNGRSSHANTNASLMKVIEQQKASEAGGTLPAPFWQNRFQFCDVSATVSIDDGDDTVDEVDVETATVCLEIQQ
Nature of the test: Leishmania donovani Ubiquitin Activating Enzyme (LdE1). It counts as functional. To be noted: 30 µM.

In test [3] the target is Sialic acid-binding Ig-like lectin 9 (Homo sapiens) (UniProt Q9Y336). Briefly: Hs-Siglec9 ALPHAscreen SOP 20170721. To be noted: 10 µM. For orientation: In Alpha technology, singlet oxygen from a donor bead excites a nearby acceptor bead.
Another test relates to Trypanosoma cruzi. Briefly: Trypanosoma cruzi phosphomannomutase and mannose-1-phosphate guanylyltransferase assay. As to conditions: 10 µM. It counts as functional.
Test [4] deals with T2, Arginase-2, mitochondrial (Homo sapiens) (UniProt P78540).
T2 sequence (whole entry): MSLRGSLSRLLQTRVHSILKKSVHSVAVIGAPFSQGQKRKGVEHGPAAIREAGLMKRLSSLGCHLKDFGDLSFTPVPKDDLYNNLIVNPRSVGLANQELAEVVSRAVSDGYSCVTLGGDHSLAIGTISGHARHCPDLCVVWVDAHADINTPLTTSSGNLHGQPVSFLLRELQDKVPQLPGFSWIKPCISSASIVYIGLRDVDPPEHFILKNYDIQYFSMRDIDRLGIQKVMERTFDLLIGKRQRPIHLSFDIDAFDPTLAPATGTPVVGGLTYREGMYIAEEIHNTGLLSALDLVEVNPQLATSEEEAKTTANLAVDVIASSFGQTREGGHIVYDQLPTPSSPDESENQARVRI
Nature of the test: in vitro enzyme assay to detect the production of urea directly proportional to the activity of Arginase II. Note: in the data most compounds retested in dose-response had high values. It counts as functional. As to conditions: 33.3 µM.

Test [5] concerns the target T3, Proteasome subunit beta (Trypanosoma cruzi) (UniProt O96673).
T3 sequence (whole entry): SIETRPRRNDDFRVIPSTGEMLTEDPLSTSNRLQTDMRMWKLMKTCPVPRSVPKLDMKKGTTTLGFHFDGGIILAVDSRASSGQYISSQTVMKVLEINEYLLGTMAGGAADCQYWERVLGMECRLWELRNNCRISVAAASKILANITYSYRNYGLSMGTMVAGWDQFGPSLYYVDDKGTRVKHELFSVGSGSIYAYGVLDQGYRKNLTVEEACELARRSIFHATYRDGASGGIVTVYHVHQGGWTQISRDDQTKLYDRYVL
Nature of the test: Trypanosoma cruzi proteasome chymotrypsin-like activity (TcProtChymo) assay. Note: in the data most compounds retested in dose-response had high values. To be noted: 9.37 µM. It counts as functional.

For another test, the species on record is Homo sapiens. Nature of the test: To identify inhibition of the IFN signalling (Jak-Stat) pathway via expression of an eGFP reporter gene under the control of an IFN-stimulated response element (ISRE) containing MxA promoter. It counts as functional. To be noted: 30 µM. In general terms: Reporter assays use an easily measured gene product as a stand-in for the process of interest.

Test [6] addresses T4, Tyrosyl-tRNA synthetase, putative (Trypanosoma cruzi (strain CL Brener)) (UniProt Q4DSP6).
T4 sequence (whole entry): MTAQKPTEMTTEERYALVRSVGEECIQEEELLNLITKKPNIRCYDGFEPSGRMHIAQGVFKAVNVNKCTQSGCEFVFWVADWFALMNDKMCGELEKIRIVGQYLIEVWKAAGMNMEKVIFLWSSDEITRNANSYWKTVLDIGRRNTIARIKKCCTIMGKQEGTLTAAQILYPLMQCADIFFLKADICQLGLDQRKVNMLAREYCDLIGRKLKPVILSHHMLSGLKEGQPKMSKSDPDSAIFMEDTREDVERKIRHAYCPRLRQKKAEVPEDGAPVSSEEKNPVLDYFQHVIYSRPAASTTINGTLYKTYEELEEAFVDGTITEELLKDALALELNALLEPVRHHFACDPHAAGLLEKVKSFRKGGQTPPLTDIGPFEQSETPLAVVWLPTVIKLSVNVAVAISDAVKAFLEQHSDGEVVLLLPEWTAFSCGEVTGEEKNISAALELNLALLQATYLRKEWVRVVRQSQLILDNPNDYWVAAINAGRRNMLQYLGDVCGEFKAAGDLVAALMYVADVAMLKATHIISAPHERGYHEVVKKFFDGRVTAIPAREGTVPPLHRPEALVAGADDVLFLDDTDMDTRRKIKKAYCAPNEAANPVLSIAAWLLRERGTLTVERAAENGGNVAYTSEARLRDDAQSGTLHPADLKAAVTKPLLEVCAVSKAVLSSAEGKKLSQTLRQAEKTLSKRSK
Briefly: Trypanosoma cruzi tyrosyl tRNA synthetase (TcYRS) _High Tyrosine SOP. Note: in the data most compounds retested in dose-response had high values. To be noted: 30 µM. The test is classed as functional.

Test [7] deals with T4, Tyrosyl-tRNA synthetase, putative (Trypanosoma cruzi (strain CL Brener)). Briefly: Trypanosoma cruzi tyrosyl tRNA synthetase (TcYRS) SOP. It counts as functional. To be noted: 30 µM.
Test [8] deals with Chromo domain-containing protein 1 (Saccharomyces cerevisiae (strain ATCC 204508 / S288c) (Baker's yeast)) (UniProt P32657). Nature of the test: ScCHD-1 Enzyme Inhibition Assay. Note: in the data most compounds retested in dose-response had high values. The test is classed as functional. To be noted: 30 µM.

For some assays here: Measured potencies and affinities stand elsewhere.

Protein translocase subunit SecA (Escherichia coli (strain K12)), sequence (P10408 whole entry): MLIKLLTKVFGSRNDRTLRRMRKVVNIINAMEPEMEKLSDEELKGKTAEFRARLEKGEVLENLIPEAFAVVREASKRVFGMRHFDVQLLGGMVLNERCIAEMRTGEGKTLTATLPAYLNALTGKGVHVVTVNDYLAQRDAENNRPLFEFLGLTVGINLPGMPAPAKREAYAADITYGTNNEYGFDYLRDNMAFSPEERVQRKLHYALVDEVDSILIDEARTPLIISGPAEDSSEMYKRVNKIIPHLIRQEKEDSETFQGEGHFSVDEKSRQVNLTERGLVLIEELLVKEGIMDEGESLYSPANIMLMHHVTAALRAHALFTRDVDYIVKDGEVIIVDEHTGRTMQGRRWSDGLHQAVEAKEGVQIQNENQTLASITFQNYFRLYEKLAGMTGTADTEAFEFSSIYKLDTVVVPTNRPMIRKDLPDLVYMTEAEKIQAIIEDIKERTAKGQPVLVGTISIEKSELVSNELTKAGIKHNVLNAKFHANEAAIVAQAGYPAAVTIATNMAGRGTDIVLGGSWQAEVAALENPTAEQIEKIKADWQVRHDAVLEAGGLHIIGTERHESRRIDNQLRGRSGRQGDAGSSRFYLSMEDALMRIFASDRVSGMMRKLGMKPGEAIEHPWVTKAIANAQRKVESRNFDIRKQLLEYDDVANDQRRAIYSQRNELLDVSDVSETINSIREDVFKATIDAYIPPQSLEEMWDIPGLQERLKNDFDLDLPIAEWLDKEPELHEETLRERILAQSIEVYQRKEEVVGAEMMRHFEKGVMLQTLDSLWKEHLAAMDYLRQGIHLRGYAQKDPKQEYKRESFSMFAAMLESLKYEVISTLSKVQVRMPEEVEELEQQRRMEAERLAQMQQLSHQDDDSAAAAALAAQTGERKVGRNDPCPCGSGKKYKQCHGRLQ
Sialic acid-binding Ig-like lectin 9 (Homo sapiens), sequence (Q9Y336 whole entry): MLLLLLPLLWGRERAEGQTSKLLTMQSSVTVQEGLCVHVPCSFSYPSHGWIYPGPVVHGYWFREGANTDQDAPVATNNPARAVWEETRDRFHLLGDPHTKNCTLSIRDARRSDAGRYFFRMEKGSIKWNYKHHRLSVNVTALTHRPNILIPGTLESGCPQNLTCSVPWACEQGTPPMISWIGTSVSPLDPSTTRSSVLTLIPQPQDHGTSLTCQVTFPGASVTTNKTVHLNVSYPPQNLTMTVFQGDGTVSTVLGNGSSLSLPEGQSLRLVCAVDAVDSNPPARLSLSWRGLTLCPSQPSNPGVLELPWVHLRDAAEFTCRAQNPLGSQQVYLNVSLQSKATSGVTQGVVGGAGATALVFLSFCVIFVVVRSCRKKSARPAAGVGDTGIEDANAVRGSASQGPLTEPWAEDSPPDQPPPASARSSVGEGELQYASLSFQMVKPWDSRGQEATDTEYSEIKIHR
Chromo domain-containing protein 1 (Saccharomyces cerevisiae (strain ATCC 204508 / S288c) (Baker's yeast)), sequence (P32657 whole entry, the tested form may be a part): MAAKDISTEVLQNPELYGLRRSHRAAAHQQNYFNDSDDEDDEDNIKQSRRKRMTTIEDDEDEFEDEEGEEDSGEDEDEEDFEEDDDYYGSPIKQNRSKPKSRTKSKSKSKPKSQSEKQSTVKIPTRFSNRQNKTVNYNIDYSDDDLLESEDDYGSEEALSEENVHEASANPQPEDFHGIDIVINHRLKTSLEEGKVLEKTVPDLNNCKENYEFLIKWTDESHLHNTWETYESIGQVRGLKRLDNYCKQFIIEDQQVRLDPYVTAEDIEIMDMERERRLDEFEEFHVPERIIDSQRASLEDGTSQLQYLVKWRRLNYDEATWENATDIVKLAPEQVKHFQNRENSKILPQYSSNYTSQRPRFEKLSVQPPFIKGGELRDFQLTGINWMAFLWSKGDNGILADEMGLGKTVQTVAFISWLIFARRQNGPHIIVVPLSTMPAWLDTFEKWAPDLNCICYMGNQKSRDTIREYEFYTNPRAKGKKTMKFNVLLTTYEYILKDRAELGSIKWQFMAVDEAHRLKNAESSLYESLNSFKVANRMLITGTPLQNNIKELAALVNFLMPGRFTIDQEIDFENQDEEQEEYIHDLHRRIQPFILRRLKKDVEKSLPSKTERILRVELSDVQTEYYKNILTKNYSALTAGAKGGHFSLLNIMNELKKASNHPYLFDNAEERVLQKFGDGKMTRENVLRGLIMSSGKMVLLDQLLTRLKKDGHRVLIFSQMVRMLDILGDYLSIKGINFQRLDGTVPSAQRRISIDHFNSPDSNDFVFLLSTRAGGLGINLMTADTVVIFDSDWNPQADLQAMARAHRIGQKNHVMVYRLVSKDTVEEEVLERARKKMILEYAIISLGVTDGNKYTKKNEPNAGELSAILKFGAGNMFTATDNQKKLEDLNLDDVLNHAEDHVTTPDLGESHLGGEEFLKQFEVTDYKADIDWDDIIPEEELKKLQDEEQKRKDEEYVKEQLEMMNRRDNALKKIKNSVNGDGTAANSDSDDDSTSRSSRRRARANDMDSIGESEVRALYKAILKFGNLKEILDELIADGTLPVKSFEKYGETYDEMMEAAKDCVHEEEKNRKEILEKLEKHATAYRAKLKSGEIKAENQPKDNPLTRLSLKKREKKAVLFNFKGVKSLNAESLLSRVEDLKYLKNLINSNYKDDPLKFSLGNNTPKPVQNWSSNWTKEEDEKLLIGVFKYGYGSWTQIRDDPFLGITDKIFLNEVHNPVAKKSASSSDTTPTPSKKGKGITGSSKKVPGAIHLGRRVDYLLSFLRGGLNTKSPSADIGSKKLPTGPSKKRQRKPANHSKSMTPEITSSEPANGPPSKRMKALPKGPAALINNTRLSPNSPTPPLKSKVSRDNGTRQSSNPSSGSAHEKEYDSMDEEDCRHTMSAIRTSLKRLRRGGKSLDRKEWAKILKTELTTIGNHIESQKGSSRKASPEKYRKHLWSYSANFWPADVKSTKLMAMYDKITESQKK

As to `CC(C)CN1CCC2(CCN(Cc3ccoc3)CC2)C1=O`, the Percent Effect in [1] is -1.85%; in test [2] it was 27.3%; in test [3], 3.42%; with Trypanosoma cruzi, 3.94%; in test [4], -4.57%; in [5], 19.7%. The Percent Effect is -0.618% in the test listed under Homo sapiens, 10.6% in test [6], 12.5% in test [7] and -9.31% in [8].

Take `CC(C)OCCN(C)C(C)c1cccc(S(N)(=O)=O)c1` (stereo not given): the Percent Effect in test [1] was -5.89%; in test [2], 7.79%; in [3], -5.22%; in the test on Trypanosoma cruzi, -3.36%; in test [4], 2.66%; in test [5], 1.05%. The Percent Effect is 15.1% in the test filed under Homo sapiens, -1.96% in [6], -2.35% in [7] and -1.17% in [8].

Take `CCNC(=O)[C@@H]1C[C@H](NC(=O)Cc2ccsc2)CN1Cc1ccc(C)o1`: the Percent Effect was -3.95% in test [1]; 13.5% in test [2]; 10.2% in [3]; 9.02% in the test with Trypanosoma cruzi; 14.3% in [4]; 20.9% in test [5]. Further, the Percent Effect came to 20.3% in the test listed under Homo sapiens, 7.98% in test [6], 21.9% in test [7] and 80.5% in test [8].

With `CCc1ncc(C(=O)N2CCOCC2c2c(C)n[nH]c2C)s1` (stereo not given), the Percent Effect is -0.434% in test [1]; 10.3% in test [2]; -1.82% in test [3]; 7.23% with Trypanosoma cruzi; 0.41% in test [4]; 1.11% in test [5]. Besides, the Percent Effect is -6.48% in the test listed under Homo sapiens, -0.478% in test [6], 8.43% in test [7] and -1.09% in test [8].

Turning to `CCOCC1CC2(CCN(Cc3ccccn3)CC2)CO1` (stereo not given), the Percent Effect was -9.03% in [1]; 1.3% in [2]; 1.88% in test [3]; 0.292% in the test on Trypanosoma cruzi; -2.83% in [4]; 11.7% in test [5]. Further, the Percent Effect in the test filed under Homo sapiens was -4.94%; in [6], 2.63%; in [7], 5.13%; in test [8], 16.1%.

With `CC(C)c1nnc2n1CCN(C(=O)c1ccc3cc[nH]c3c1)C2`, the Percent Effect in test [1] is -6.11%; in [2], 10.7%; in test [3], 4.04%; in the test on Trypanosoma cruzi, -1.61%; in [4] it was 2.66%; in [5], 1.27%. For the same compound, the Percent Effect is 6.35% in the test filed under Homo sapiens, 5.79% in test [6], 12.8% in test [7] and -9.74% in test [8].

Regarding `Cc1nn(C)c(N(C)C)c1CNC(C)COc1cccc(F)c1` (stereo not given), the Percent Effect in test [1] is -4.28%; in [2] it was -5.2%; in test [3] it was -1.85%; in the test with Trypanosoma cruzi, -6.16%; in test [4] it was -2.66%; in test [5], 5.26%. Also, the Percent Effect in the test filed under Homo sapiens was 9.12%; in test [6] it was -3.92%; in test [7], -4.71%; in test [8] it was -2.29%.

As for `CN1CCC/C1=N\S(=O)(=O)c1ccc(NC(=O)CCc2cccs2)cc1`, the Percent Effect turned out to be 2.31% in test [1]; 20.8% in [2]; 5.99% in [3]; 2.05% in the test on Trypanosoma cruzi; 12.1% in test [4]; 5.79% in test [5]. Besides, the Percent Effect in the test filed under Homo sapiens is 16.7%; in [6] it was 7.84%; in test [7] it was 28.2%; in test [8], -8.39%.

Consider `COCCc1noc(CN2CCCCC2Cn2nc(C)cc2C)n1` (stereo not given), for which the Percent Effect in test [1] was -2.9%; in test [2], -2.6%; in [3], 13.8%; with Trypanosoma cruzi, -1.68%; in [4], 2.25%; in test [5], -3.51%. The Percent Effect in the test filed under Homo sapiens was -5.82%; in [6], 0.98%; in test [7], 7.06%; in [8], 9%.

For `COc1c(C2CCCN2C(=O)c2cncnc2C)c(C)nn1C` (stereo not given), the Percent Effect in test [1] is 0.687%; in test [2], 20.8%; in test [3] it was 0.3%; in the test with Trypanosoma cruzi, -7.46%; in test [4] it was -3.48%; in test [5], 18.8%. The Percent Effect in the test listed under Homo sapiens is 21.6%; in test [6] it was 3.92%; in [7] it was 9.41%; in test [8], -6.48%.

On to `Cc1noc(C)c1CN1CCN(Cc2nccn2C)CC1`, for which the Percent Effect in [1] was -3.95%; in test [2] it was 2.67%; in test [3], 3.64%; in the test with Trypanosoma cruzi, -1.81%; in [4] it was -0.444%; in test [5] it was 13.7%. Besides, the Percent Effect in the test listed under Homo sapiens was -5.05%; in test [6] it was 6.84%; in test [7] it was 7.69%; in test [8], -11.9%.

The values are drawn from ChEMBL document CHEMBL3988442, “University of Dundee, Small-Polar-MMV Screening Library” (2021).
